NPC1 prom act – qHTS Assay for NPC1 Promoter Activators | Huh7 NPC1 promoter luciferase reporter, 24 h | Potency, µM (series often up to 9.22 µM), hits mostly activators | 320,000 compounds, 2.4% hits; also: nearly all actives have a fitted effect of over 60% in size
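Quantitative HTS used a cell-based reporter: Huh7 cells stably bearing the NPC1 promoter upstream of luciferase were treated with compounds for 24 h, and promoter activation was read as luminescence.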
FLuc modulator – qHTS profiling assay for firefly luciferase inhibitor/activator using purifed enzyme and Km concentrations of substrates (counterscreen for miR-21 project); AID 588342, 2011; Luciferin 4-monooxygenase (Photinus pyralis), P08659; purified FLuc, Km substrates, luminescence inhibition; Potency, µM (doses to about 57.5 µM), usual class: inhibitors; 360,000 compounds, 6.9% hits; also: nearly all actives have a fitted effect of over 55% in size
Target sequence (P08659 whole entry, looked up): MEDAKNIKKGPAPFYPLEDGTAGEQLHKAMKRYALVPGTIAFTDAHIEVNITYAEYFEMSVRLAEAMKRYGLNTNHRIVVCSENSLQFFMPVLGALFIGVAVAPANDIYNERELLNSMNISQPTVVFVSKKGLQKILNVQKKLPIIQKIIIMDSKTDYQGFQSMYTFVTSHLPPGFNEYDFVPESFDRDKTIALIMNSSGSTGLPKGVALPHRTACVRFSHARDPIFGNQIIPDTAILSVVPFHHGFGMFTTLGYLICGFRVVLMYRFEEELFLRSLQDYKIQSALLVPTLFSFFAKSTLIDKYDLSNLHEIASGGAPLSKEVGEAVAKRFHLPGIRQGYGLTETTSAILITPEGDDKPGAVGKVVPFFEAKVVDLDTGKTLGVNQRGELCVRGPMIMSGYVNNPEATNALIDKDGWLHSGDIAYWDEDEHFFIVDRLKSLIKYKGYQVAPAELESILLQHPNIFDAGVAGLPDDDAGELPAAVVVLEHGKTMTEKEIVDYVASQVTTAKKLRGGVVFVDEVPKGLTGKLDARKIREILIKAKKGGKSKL
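Purified P. pyralis luciferase (10nM final) with 10uM D-luciferin and 10uM ATP (Km levels) in 50mM Tris acetate pH 7.5, 10mM Mg acetate, 0.01% Tween-20, 0.05% BSA; qHTS 6-point titration, ~60 µM downward; luminescence read.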
ELG1 genotox – qHTS screen for small molecules that induce genotoxicity in human embryonic kidney (HEK293T) cells expressing luciferase-tagged ELG1. 330,000 compounds, 1.3% hits. HEK293T ELG1-luciferase reporter, luminescence, 16 h. Potency, µM (top dose mostly 46 µM), usual class: activators; also: nearly all actives have a fitted effect of over 60% in size
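Genotoxic stress is detected as increased luminescence from luciferase-tagged ELG1 in HEK293T cells, measured with ONE-Glo after a 16 hr treatment at 37 °C.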
SMN2 splice up – qHTS Assay for Enhancers of SMN2 Splice Variant Expression; HEK293 SMN2-luciferase splicing reporter, luminescence, 30-36 h; Potency, µM (doses to about 46.1 µM), hits mostly activators; 210,000 compounds, 2.8% hits; also: nearly all actives have a fitted effect of over 55% in size
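HEK293 cells carry an SMN2 minigene-luciferase reporter in which exon 7 inclusion puts luciferase in frame. Cells were seeded at 2000 cells/well, attached for 10-12 hours, then exposed to compounds for 30-36 hours at 37C before ONE-Glo luminescence.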
Rab9 promoter act – qHTS Assay for Rab9 Promoter Activators; Huh7 Rab9 promoter-luciferase reporter, luminescence, 24 h; Potency, µM (top dose mostly 9.22 µM), usual class: activators; 320,000 compounds, 2.8% hits; also: nearly all actives have a fitted effect of over 60% in size
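Quantitative HTS format; Huh7 Rab9-luciferase reporter cells (1500/well) receive compound 2 h post-plating, incubate 24 h at 37 °C, then get luciferase reagent for 10 min before luminescence reading.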
ELG1 DNA repair – qHTS screen for small molecules that inhibit ELG1-dependent DNA repair in human embryonic kidney (HEK293T) cells expressing luciferase-tagged ELG1. HEK293T ELG1-luciferase reporter, luminescence, 16 h; DNA damage induced by 5-fluorouridine. Potency, µM (series often up to 46.1 µM), hits mostly inhibitors. 330,000 compounds, 2.3% hits. AID 504467, 2011; also: nearly all actives have a fitted effect of over 55% in size
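Quantitative HTS, concentration-response format. 2,000 cells/well co-treated with 5-fluorouridine and compound, 16 hr in 5% CO2 at 37 °C; ONE-Glo luminescence read after 30 min.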
Numbers stand for hits; i = inactive; ? = inconclusive; nt = not tested or not shown; [ ] = another dose, or the depositor's remark. A selection: hits, their analogues and other compounds. The true share with any hit is near 9.2%. Calls follow the shape of the dose curve; as a rule, active = well fitted curve in the direction sought with a large enough effect; inconclusive = small, poorly fitted or top-dose-only effect, or another doubt; inactive = no such curve, though single readings can be large; an effect the other way counts as inactive or inconclusive.

SMILES	NPC1 prom act	FLuc modulator	ELG1 genotox	SMN2 splice up	Rab9 promoter act	ELG1 DNA repair
COC(=O)c1ccc(-n2nnnc2SCC(=O)Nc2cc(OC)ccc2OC)cc1	i	i	i	i	i	i
CCS(=O)(=O)N1CCCC(c2nc(-c3cccc(OC)c3)no2)C1 (configuration not stated)	i	?	15µM	?	?	?
Cc1cc(C(=O)COC(=O)c2ccc(N)c([N+](=O)[O-])c2)c(C)n1Cc1ccc2c(c1)OCO2	i	?	i	nt	i	i
Cc1ccc(-n2ncc3c(=O)n(CC(=O)N4CCCCCC4)cnc32)cc1	i	16.9µM	i	i	i	?
CC(C)CNC(=O)CN(c1ccccc1)S(=O)(=O)c1ccccc1[N+](=O)[O-]	i	i	i	nt	i	i
COC(=O)c1ccc(NC(=O)CCc2c(C)nn(-c3ccc(N4CCCCC4)nn3)c2C)cc1	nt	9.53µM	nt	nt	nt	nt
COc1ccc2nc(NC(=O)CN3C(=O)NC4(CCCC4)C3=O)sc2c1	i	12µM	i	nt	i	?
COc1ccccc1NS(=O)(=O)c1cccc(C(=O)NCc2ccncc2)c1	i	i	i	nt	i	i
Cc1cc(C)c2oc(C(=O)Nc3c(C(=O)c4ccc(F)cc4)oc4ccccc34)cc(=O)c2c1	nt	i	nt	nt	nt	nt
CC1CCN(C(=O)c2cc3ccccc3o2)CC1	?	19µM	13µM	?	?	?
N#C/C(=N/Nc1ccc([N+](=O)[O-])cc1)C(=N)N1CCCCC1	1µM	9.5µM	?	3.2µM	0.56µM	?
CCOC(=O)N1CCC(N2C(=O)c3ccccc3C2Nc2ccc3c(C)cc(=O)oc3c2)CC1 (configuration not stated)	i	i	i	i	i	?
COc1ccc(NC(=O)CSc2nnc(C3CCCCC3)o2)c(OC)c1	i	i	i	i	i	i
CCOc1cc(C2C(C#N)=C(N)Oc3n[nH]c(C)c32)ccc1OCCN1CCOCC1 (configuration not stated)	4µM	i[2.3 µM]	i	i	i	i
CCc1nc(OCc2ccco2)c2sc3nc4c(cc3c2n1)COC(C)(C)C4	i	i	i	nt	i	?
OC(COCc1ccc(Cl)cc1)CN1CCN(CC(O)COCc2ccc(Cl)cc2)CC1 (configuration not stated)	i	i	i	i	i	21µM
Cc1ccc(S(=O)(=O)NC(C)(C)CSc2nnc(Nc3ccccc3)s2)cc1	i	i	i	i	i	23µM
O=[N+]([O-])c1ccccc1/C=N/OCc1ccccc1	4µM	11µM	?	nt	?	?
CCC(=O)c1ccc(OCC(=O)Nc2nn3cnnc3s2)cc1	i	27µM	i	i	i	i
CC(C)Oc1ccc(C(=O)NC2CCS(=O)(=O)C2)cc1 (configuration not stated)	i	i	i	i	i	?
O=C(CSc1nnc(SCc2ccc(Cl)cc2)s1)N/N=C/c1ccc(C(=O)O)cc1	i	1.3µM	i	nt	i	i
COc1nc(C)nc2c1sc1nc3c(cc12)COC(C)(C)C3	2.5µM	13µM	8.2µM	14µM	2µM	?
COc1ccc(C(=O)NCCn2cc(SCC(=O)Nc3cc(C)on3)c3ccccc32)cc1OC	i	i	i	i	i	?
Nc1ccc2oc(CCc3ccccc3)nc2c1	2.5µM	9.5µM	?	18µM	0.71µM	?
FC(F)(F)c1cccc(-c2nc3nc(Cl)c(Cl)nc3[nH]2)c1	?	4.3µM	i	i[9.22 µM]	?	?
SMILES	NPC1 prom act	FLuc modulator	ELG1 genotox	SMN2 splice up	Rab9 promoter act	ELG1 DNA repair
COc1ccccc1CNC(=O)c1ccc(NC2=NC3CS(=O)(=O)CC3S2)cc1 (configuration not stated)	i	i	i	nt	i	i
CC(=O)Nc1ccc(S(=O)(=O)NNC(=O)c2cccc(Br)c2)cc1	i	i	i	i	i	i
COc1ccc2c(c1)c(C(C)=O)c(C)n2-c1ccc(C(C)=O)cc1	i	i	i	nt	i	?
O=C(OCc1ccc([N+](=O)[O-])cc1Cl)c1cnccn1	i	i	i	nt	i	i
Cc1ccc(C)c(OCC(=O)Nc2cccc(C(=O)O)c2)c1C	?	11µM	?	13µM	?	?
CC(=O)Nc1ccc(S(=O)(=O)N2CCN=C2SCc2ccc(F)cc2)cc1	i	i	i	nt	i	2.91µM
COc1ccc(NC(=O)c2cc(C(C)C)on2)cc1OC	i	?	?	i	i	?
CC(=O)Nc1ccc(NC(=O)c2cc(=O)c3cc(C)c(C)cc3o2)cc1	i	2.69µM	i	nt	i	i
Cc1cc(NC(=O)/C=C/c2ccccc2Cl)n(-c2nc3ccccc3[nH]2)n1	?	1.3µM	i	11µM	2µM	?
COc1ccccc1Nc1nc(N)nc(CCl)n1	i	?	i	nt	i	?
O=C(NCCN1CCCCC1)c1ccc(Cn2c(SCc3ccc(F)cc3)nc3cccnc32)cc1	nt	8.5µM	nt	i	nt	nt
COC(=O)N/N=C/c1cccc(OCCSc2ccc(Cl)cc2)c1	?	i	i	11µM	i	i
Cc1cccc(/C=N\Nc2cn[nH]c(=O)c2Cl)c1	i	?	?	i	i	?
c1ccc(N2CCN(c3nc4cc5c(cc4s3)OCCO5)CC2)cc1	?	?	i	10µM	?	?
Cc1ccnc(NC(=O)c2cccc(OC(F)F)c2)n1	i	?	i	nt	i	?
CCCCN1C(=O)CC(Nc2ccc(CC)cc2)C1=O (configuration not stated)	i	13µM	16µM	?	i	?
Cc1ccccc1C(=O)Nc1ccc2c(c1)C(=O)NC2=O	i	i	i	nt	i	i
NCCOc1ccccc1OCCN	i	i	i	i	i	i
COC(=O)c1ccc(Cl)cc1NC(=O)Nc1nnc(N(C)C2CCCCC2)s1	nt	i	nt	nt	nt	nt
Cc1cc(C(=O)CCC(=O)NCC(=O)Nc2c(C)cccc2C)c(C)s1	nt	nt	i	nt	nt	i
CCOC(=O)N1CCN(C(=O)c2noc3c2COc2ccccc2-3)CC1	?	13µM	?	nt	?	?
O=C(CCC1CCCCC1)Nc1ccccc1O	?	21µM	10µM	?	?	?
C=CCOC(=O)N[C@H](/C(C(=O)OC)=C(\C)NCc1ccccc1)c1cccc(F)c1	nt	nt	nt	i	nt	nt
C/C(=N\NC(=O)c1ccc(Cn2cc(Br)cn2)o1)c1cccc(NC(=O)C(C)C)c1	i	i	i	i	i	5.8µM
O=C(NNC(=O)c1cc2ccccc2cc1O)c1cccs1	3.2µM	12µM	?	nt	3.5µM	?
O=C(O)COc1ccc(NC(=O)c2ccc3c(c2)C(=O)N(Cc2ccccc2)C3=O)cc1	i	16.9µM	i	nt	i	i
CCOc1ccc(CNC(=O)c2ccc(NC(=O)N3CCSc4ncccc43)cc2)cc1	nt	i	nt	nt	nt	nt

Screening results from PubChem BioAssay.
